Among the data in PubChem BioAssay (EPA / NIEHS) are outcome and AC50 values, retold here.

Read-out in experiment [1]: NAD(P)H dehydrogenase [quinone] 1 (NQO1), NQO1 (gene 1728)
The experiment can be described thus: LTEA_HepaRG_NQO1: Life Technologies and Expression Analysis (LTEA) Assay for NAD(P)H dehydrogenase [quinone] 1 (NQO1) using HepaRG (AID 2283526). To be noted: mRNA level, 48 h; actives raise or lower the signal. Summed up: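 Differentiated HepaRG cells, plated 48 h and then switched to serum-free induction medium, were exposed in duplicate for 48 h to 8-point half-log concentrations up to 100 uM in 0.5% DMSO. mRNA measured by qRT-PCR, normalized to ACTB, GAPDH, POLR2A; bidirectional fit versus DMSO.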

Read-out in experiment [2]: Nuclear factor erythroid 2-related factor 2 (Homo sapiens) (UniProt Q16236)
The experiment is described as follows: LTEA_HepaRG_NFE2L2: Life Technologies and Expression Analysis (LTEA) Assay for Nuclear factor erythroid 2-related factor 2 (NFE2L2) Transcription Factor using HepaRG (AID 2283527).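 Note: TaqMan qRT-PCR transcript level normalised to ACTB GAPDH and POLR2A housekeeping genes.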 To be noted: mRNA level, 48 h; actives raise or lower the signal. In short, it runs like this: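 Transcript level of NFE2L2 is the read-out, measured by microfluidic TaqMan qRT-PCR and normalized to three housekeeping genes. Human HepaRG cultures received test chemical for 48 h at up to 100 uM in half-log steps. Gain or loss of signal is fitted relative to 0.5% DMSO.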

Read-out in experiment [3]: succinate dehydrogenase complex iron sulfur subunit B (SDHB), SDHB (gene 6390)
The experiment can be described thus: LTEA_HepaRG_SDHB: Life Technologies and Expression Analysis (LTEA) Assay for succinate dehydrogenase complex iron sulfur subunit B (SDHB) using HepaRG (AID 2283528). The conditions noted are these: mRNA level, 48 h; actives raise or lower the signal. Summed up:
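HepaRG, 48 h exposure, 8-pt half-log series from 100 uM in 0.5% DMSO, duplicates. Readout: SDHB mRNA by Fluidigm qRT-PCR vs housekeeping genes; bidirectional fit relative to DMSO.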

Read-out in experiment [4]: Signal transducer and activator of transcription 3 (Homo sapiens) (UniProt P40763)
The experiment can be described thus: LTEA_HepaRG_STAT3: Life Technologies and Expression Analysis (LTEA) Assay for Signal transducer and activator of transcription (STAT3) using HepaRG (AID 2283529). The conditions noted are these: mRNA level, 48 h; actives raise or lower the signal. In short, it runs like this:
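Read-out is STAT3 mRNA level by qRT-PCR, normalized to three housekeeping genes, in human HepaRG liver cells treated for 48 h. Concentrations ran from 100 uM downward in half-log steps; curves were fitted for gain or loss relative to 0.5% DMSO.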

Read-out in experiment [5]: solute carrier (SLCO1B1), SLCO1B1 (gene 10599)
The experiment is described as follows: LTEA_HepaRG_SLCO1B1: Life Technologies and Expression Analysis (LTEA) Assay for solute carrier (SLCO1B1) using HepaRG (AID 2283530). To be noted: mRNA level, 48 h; actives raise or lower the signal. Summed up: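 Human HepaRG cultures treated for 48 h with an eight-concentration half-log series topping at 100 uM; SLCO1B1 measured by qRT-PCR and fitted bidirectionally relative to DMSO.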

Read-out in experiment [6]: sulfotransferase 2A1 (SULT2A1), SULT2A1 (gene 6822)
The experiment is described as follows: LTEA_HepaRG_SULT2A1: Life Technologies and Expression Analysis (LTEA) Assay for sulfotransferase 2A1 (SULT2A1) using HepaRG (AID 2283531). To be noted: mRNA level, 48 h; actives raise or lower the signal. In short, it runs like this:
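Gene-expression endpoint in a human liver cell line: SULT2A1 mRNA change after 48 h chemical treatment, curves fitted in both directions relative to 0.5% DMSO vehicle. Concentrations spanned eight half-log steps from 100 uM.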

Read-out in experiment [7]: Transforming Growth Factor (TGFA), TGFA (gene 7039)
The experiment is described as follows: LTEA_HepaRG_TGFA: Life Technologies and Expression Analysis (LTEA) Assay for Transforming Growth Factor (TGFA) using HepaRG (AID 2283532). The conditions noted are these: mRNA level, 48 h; actives raise or lower the signal. In short, it runs like this:
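HepaRG (human liver line), 48 h exposure, 8 conc. half-log down from 100 uM, 0.5% DMSO vehicle, duplicates; serum-free induction medium. TGFA mRNA by TaqMan qRT-PCR, ACTB/GAPDH/POLR2A normalization; gain/loss fit vs DMSO.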

Read-out in experiment [8]: Transforming Growth Factor (TGFB1), TGFB1 (gene 7040)
The experiment is described as follows: LTEA_HepaRG_TGFB1: Life Technologies and Expression Analysis (LTEA) Assay for Transforming Growth Factor (TGFB1) Transporter using HepaRG (AID 2283533). The conditions noted are these: mRNA level, 48 h; actives raise or lower the signal. Summed up:
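Eight-point concentration-response (max 100 uM, half-log) in HepaRG under serum-free induction conditions, 48 h. TGFB1 mRNA by qRT-PCR, housekeeping-normalized.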

Read-out in experiment [9]: TIMP1, TIMP1 (gene 7076)
The experiment is described as follows: LTEA_HepaRG_TIMP1: Life Technologies and Expression Analysis (LTEA) Assay for TIMP1 using HepaRG (AID 2283534).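 Note: TaqMan qRT-PCR signal normalized to ACTB GAPDH and POLR2A housekeeping genes.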 The conditions noted are these: mRNA level, 48 h; actives raise or lower the signal. Summed up:
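TIMP1 induction or repression in HepaRG cells after 48 h chemical exposure (eight concentrations, highest 100 uM), assessed by normalized qRT-PCR with bidirectional fitting to DMSO controls.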

Read-out in experiment [10]: Tumor necrosis factor receptor 1 (TNFRSF1A), TNFRSF1A (gene 7132)
The experiment is described as follows: LTEA_HepaRG_TNFRSF1A: Life Technologies and Expression Analysis (LTEA) Assay for Tumor necrosis factor receptor 1 (TNFRSF1A) using HepaRG (AID 2283535). To be noted: mRNA level, 48 h; actives raise or lower the signal. Summed up: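 Assay uses 48 h chemical treatment of differentiated HepaRG monolayers, tested in duplicate at eight concentrations from 100 uM downward in 0.5% DMSO. mRNA is normalized to ACTB, GAPDH and POLR2A, with induction or suppression fitted relative to vehicle.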

Read-out in experiment [11]: Thyroid Hormone Responsive (THRSP), THRSP (gene 7069)
The experiment is described as follows: LTEA_HepaRG_THRSP: Life Technologies and Expression Analysis (LTEA) Assay for Thyroid Hormone Responsive (THRSP) using HepaRG (AID 2283536). The conditions noted are these: mRNA level, 48 h; actives raise or lower the signal. Summed up:
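mRNA induction or loss relative to 0.5% DMSO vehicle was fitted bidirectionally across an eight-point curve whose highest exposure was 100 uM. Human HepaRG liver cells received chemicals in duplicate over 48 h before RNA extraction.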

Read-out in experiment [12]: Cellular tumor antigen p53 (Homo sapiens) (UniProt P04637)
The experiment is described as follows: LTEA_HepaRG_TP53: Life Technologies and Expression Analysis (LTEA) Assay for Tumor Protein P53 (TP53) using HepaRG (AID 2283537). The conditions noted are these: mRNA level, 48 h; actives raise or lower the signal. Summed up:
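HepaRG, 48 h exposure, top 100 uM, half-log 8-point, 0.5% DMSO vehicle, duplicates. Read: TP53 mRNA by TaqMan qRT-PCR, normalised to ACTB/GAPDH/POLR2A; bidirectional fit vs DMSO.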

Read-out in experiment [13]: UDP glucuronosyltransferase (UGT1A1), UGT1A1 (gene 54658)
The experiment is described as follows: LTEA_HepaRG_UGT1A1: Life Technologies and Expression Analysis (LTEA) Assay for UDP glucuronosyltransferase (UGT1A1) using HepaRG (AID 2283538). To be noted: mRNA level, 48 h; actives raise or lower the signal. Summed up:
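Differentiated human HepaRG cells in serum-free induction medium were exposed in duplicate for 48 h to eight half-log concentrations up to 100 uM in 0.5% DMSO. UGT1A1 mRNA was quantified by TaqMan qRT-PCR, normalized to ACTB, GAPDH and POLR2A, and fitted bidirectionally against DMSO.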

Read-out in experiment [14]: UDP glucuronosyltransferase (UGT1A6), UGT1A6 (gene 54578)
The experiment can be described thus: LTEA_HepaRG_UGT1A6: Life Technologies and Expression Analysis (LTEA) Assay for UDP glucuronosyltransferase (UGT1A6) using HepaRG (AID 2283539). The conditions noted are these: mRNA level, 48 h; actives raise or lower the signal. In short, it runs like this: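 Measures mRNA change in HepaRG hepatic cells exposed 48 h to chemicals (eight-point, maximum 100 uM, 0.5% DMSO vehicle) in serum-free induction medium. Expression normalized to endogenous controls; DMSO served as negative control and baseline.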

Read-out in experiment [15]: X-box binding protein 1 (XBP1), XBP1 (gene 7494)
The experiment can be described thus: LTEA_HepaRG_XBP1: Life Technologies and Expression Analysis (LTEA) Assay for X-box binding protein 1 (XBP1) using HepaRG (AID 2283540). To be noted: mRNA level, 48 h; actives raise or lower the signal. In short, it runs like this: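 Eight concentrations (half-log, highest 100 uM, 0.5% DMSO) tested in duplicate on HepaRG cells over 48 h in serum-free induction medium; qRT-PCR of XBP1 normalised to ACTB, GAPDH, POLR2A.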

Experiment [16] in a line: LTEA_HepaRG_LDH_cytotoxicity: Cytotoxicity Assessment in the Life Technologies and Expression Analysis (LTEA) Assay (AID 2283563; active = hit-call score of the fitted dose curve at least 0.9, where 1 is the maximum). In short, it runs like this: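 Spent-medium LDH after 48 h chemical exposure of HepaRG cells in serum-free induction medium; eight concentrations, half-log dilutions from 100 uM, duplicate wells, fitted upward relative to 0.5% DMSO.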
Experiment [17] is described as follows: ATG_XTT_Cytotoxicity: Cytotoxicity Assessment in the Attagene TRANS-FACTORIAL HepG2 Assay (AID 2283584; active = hit-call score of the fitted dose curve at least 0.9, where 1 is the maximum;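 for AC50: XTT signal for cell number as viability in transfected HepG2 cells; cells exposed to compound for 24 h before reading; active means loss of viability signal versus DMSO baseline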). Summed up:
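24 h chemical exposure of reporter-transfected HepG2; XTT signal loss vs DMSO indicates cytotoxicity.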

Experiment [18] in a line: TOX21_p53_BLA_p2_viability: Viability Assessment in the Tox21 HCT-116 p53 Agonism Beta-lactamase Assay, Phase 2 (AID 2283591; active = hit-call score of the fitted dose curve at least 0.9, where 1 is the maximum;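 note: compound exposure lasted 16 h at 37 °C; actives lower the ATP signal meaning cytotoxicity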). In short, it runs like this: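 Cytotoxicity readout: CellTiter-Glo ATP luminescence, 30 min at room temperature, after the beta-lactamase read. Cells were HCT116 exposed 16 h at 37C to compounds pin-transferred at 217-fold dilution from DMSO stocks.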

Experiment [19] deals with Cellular tumor antigen p53 (Homo sapiens) (UniProt P04637). The experiment is described as follows: TOX21_p53_BLA_p2_ratio: Tox21 HCT-116 p53 Agonism Beta-lactamase Assay, Ratio, Phase 2 (AID 2283592; active = hit-call score of the fitted dose curve at least 0.9, where 1 is the maximum). Summed up: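 Human colon HCT116 cells with an inducible p53 beta-lactamase reporter are exposed to test chemicals for 16 h at 37C. Reporter induction is read as the 460/530 nm emission ratio after CCF4-AM loading, normalized to DMSO.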
Cellular tumor antigen p53 (Homo sapiens), sequence (P04637 whole entry, looked up): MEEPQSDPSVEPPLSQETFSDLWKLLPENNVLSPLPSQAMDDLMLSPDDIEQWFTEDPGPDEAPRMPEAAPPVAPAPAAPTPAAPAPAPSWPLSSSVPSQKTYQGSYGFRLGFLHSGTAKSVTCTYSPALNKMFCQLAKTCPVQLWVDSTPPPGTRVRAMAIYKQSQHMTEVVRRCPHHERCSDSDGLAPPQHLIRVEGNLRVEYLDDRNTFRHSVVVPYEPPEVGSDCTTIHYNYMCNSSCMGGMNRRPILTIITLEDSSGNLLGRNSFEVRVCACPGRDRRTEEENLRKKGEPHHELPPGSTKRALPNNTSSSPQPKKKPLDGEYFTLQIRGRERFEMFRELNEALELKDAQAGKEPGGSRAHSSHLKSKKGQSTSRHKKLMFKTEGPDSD

Read-out in experiment [20]: Pyruvate Dehydrogenase Kinase 4 (PDK4), PDK4 (gene 5166)
The experiment is described as follows: LTEA_HepaRG_PDK4: Life Technologies and Expression Analysis (LTEA) Assay for Pyruvate Dehydrogenase Kinase 4 (PDK4) using HepaRG (AID 2283525). The conditions noted are these: mRNA level, 48 h; actives raise or lower the signal. Summed up:
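In this multiplexed human HepaRG expression assay, cells are treated 48 h with test chemicals across an eight-point range starting at 100 uM. PDK4 mRNA changes, normalized to ACTB/GAPDH/POLR2A, are fitted in both directions relative to vehicle.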

The structures appear in SMILES notation. Records with an inconclusive call do not appear. The source holds several records for some structures; these can differ, active in one and inactive in another. Active and inactive are the calls of the source. Rule for the calls, unless noted: active = hit-call score of the fitted dose curve at least 0.9, where 1 is the maximum; inactive = score below 0.9.

Nuclear factor erythroid 2-related factor 2 (Homo sapiens), sequence (Q16236 whole entry, looked up): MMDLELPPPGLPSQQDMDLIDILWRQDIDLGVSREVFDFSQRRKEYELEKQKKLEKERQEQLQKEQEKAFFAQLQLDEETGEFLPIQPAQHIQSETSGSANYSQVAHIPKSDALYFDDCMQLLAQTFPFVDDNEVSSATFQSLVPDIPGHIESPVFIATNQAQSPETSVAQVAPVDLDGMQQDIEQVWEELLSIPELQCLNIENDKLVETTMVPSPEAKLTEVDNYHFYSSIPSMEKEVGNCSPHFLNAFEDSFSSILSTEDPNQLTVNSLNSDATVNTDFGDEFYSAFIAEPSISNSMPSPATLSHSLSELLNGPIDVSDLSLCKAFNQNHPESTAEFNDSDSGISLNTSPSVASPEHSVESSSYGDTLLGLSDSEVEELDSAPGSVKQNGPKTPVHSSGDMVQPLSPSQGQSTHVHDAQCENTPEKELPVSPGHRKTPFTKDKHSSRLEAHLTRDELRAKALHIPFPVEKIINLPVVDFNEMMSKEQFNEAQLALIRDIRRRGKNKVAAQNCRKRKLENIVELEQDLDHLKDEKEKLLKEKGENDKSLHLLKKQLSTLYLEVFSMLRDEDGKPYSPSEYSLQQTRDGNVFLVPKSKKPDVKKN
Signal transducer and activator of transcription 3 (Homo sapiens), sequence (P40763 whole entry, looked up): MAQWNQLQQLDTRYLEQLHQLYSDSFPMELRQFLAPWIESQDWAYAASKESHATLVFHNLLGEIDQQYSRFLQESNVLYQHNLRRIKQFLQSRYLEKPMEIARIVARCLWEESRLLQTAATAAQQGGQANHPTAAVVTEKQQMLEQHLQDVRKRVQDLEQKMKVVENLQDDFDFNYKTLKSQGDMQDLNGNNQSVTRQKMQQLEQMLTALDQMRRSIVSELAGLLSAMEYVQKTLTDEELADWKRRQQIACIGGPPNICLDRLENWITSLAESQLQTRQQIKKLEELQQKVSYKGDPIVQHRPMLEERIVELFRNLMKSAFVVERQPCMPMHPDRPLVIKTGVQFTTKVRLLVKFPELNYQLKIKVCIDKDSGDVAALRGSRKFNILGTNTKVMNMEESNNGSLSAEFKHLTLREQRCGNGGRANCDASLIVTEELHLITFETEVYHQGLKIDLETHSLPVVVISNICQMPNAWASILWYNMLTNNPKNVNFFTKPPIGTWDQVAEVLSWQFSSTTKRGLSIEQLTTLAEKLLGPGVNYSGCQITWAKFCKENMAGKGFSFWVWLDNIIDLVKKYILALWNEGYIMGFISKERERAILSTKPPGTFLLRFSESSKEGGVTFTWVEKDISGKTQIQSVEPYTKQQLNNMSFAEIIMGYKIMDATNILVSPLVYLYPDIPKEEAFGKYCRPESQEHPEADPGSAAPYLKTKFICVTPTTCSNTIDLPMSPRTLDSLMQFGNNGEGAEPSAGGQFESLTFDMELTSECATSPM

`ClC(Cl)=C(c1ccc(Cl)cc1)c1ccc(Cl)cc1`: the result in experiment [1], in experiment [2], in [3], in [4], in experiment [5] and in experiment [7] was inactive. The outcome in experiment [8], in [9], in experiment [10], in [12], in experiment [14] and in [15] was inactive. The compound was classed as inactive in [16], in experiment [17], in experiment [18] and in experiment [19]. Further, the AC50 in [6] was 12 µM (active); in [11], 77.6 µM (active); in experiment [13], 13.1 µM (active); in experiment [18], 55.6 µM (active); in experiment [19] it was 87.7 µM (active).
Regarding `CCCCCCCCCc1ccc(O)cc1`, the AC50 in experiment [20] was 63.2 µM (active); in experiment [13] it was 32.5 µM (active); in experiment [17] it was 151 µM (active). Moreover, the compound was called inactive in [1], in experiment [2], in [3], in [4], in experiment [5] and in [6]. Also, the compound was called inactive in [7], in experiment [8], in [9], in experiment [10], in experiment [11] and in experiment [12]. In addition, the outcome in experiment [14], in experiment [15], in [16], in [17], in [18] and in experiment [19] was inactive.
On to `Cc1cc(-c2ccc(N)c(C)c2)ccc1N`, for which the compound was classed as inactive in experiment [1], in experiment [2], in [3], in [4], in [5] and in [6]. Besides, the result in [7], in [8], in experiment [9], in experiment [10], in experiment [11] and in experiment [12] was inactive. Also, the compound was called inactive in experiment [14], in [15], in [16], in experiment [18] and in experiment [19]. Moreover, the values for the AC50 in experiment [13] and in [19] were 26.7 µM (active) and 87.2 µM (active), respectively.

Usually AC50 stands for the midpoint of the concentration-response curve, whichever way the signal moves.
